# SENP7 block: blocks the human protease SENP7; Q9BQF6; recombinant SENP7, Z-RLRGG-aminoluciferin luminescence, 40 min; inhibition, % at 5 µM; actives 1.5% (n = 330,000); AID 434973;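 active means inhibition above about 50% at the single test dose, limit read from the data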
# Target sequence (Q9BQF6 706-1050 limits assumed): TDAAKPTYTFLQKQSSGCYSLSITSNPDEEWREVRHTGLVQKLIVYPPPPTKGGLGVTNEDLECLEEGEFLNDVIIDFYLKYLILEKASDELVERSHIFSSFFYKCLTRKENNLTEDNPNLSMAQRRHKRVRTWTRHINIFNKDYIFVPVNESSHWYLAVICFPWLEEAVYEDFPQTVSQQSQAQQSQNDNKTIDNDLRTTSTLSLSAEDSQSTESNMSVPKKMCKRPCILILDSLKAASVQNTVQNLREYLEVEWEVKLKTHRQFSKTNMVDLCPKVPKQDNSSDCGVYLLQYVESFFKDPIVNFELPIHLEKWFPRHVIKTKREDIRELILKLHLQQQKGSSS
# SENP6 block: SENP6 protease inhibition; actives 1.8% (n = 330,000); inhibition, % at 10 µM; Recombinant SENP6 catalytic domain, aminoluciferin luminescence; Q9GZR1; AID 2599;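 active means inhibition above about 50% at the single tested dose, limit read from the data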
# HSP90 refold inh: HSP90 refolding inhibition in rabbit reticulocyte lysate | luciferase refolding luminescence, 3 h | inhibition, % at 5.6 µM | actives 0.91% (n = 290,000);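 active means inhibition above the screen-wide mean plus 3 SD, computed separately per campaign, cut at about 16% in these data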;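 further: inhibitors lower the luminescence because luciferase stays unfolded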
# SENP8 block-1: blocks human SENP8 cleavage of Nedd8 substrate | Q96LD8 | recombinant SENP8, Nedd8 substrate fluorescence | actives 0.64% (n = 360,000) | inhibition, % at 20 µM; in the data active means inhibition mostly above about 40%, no sharp cut-off; inactive means mostly below about 27%
# LGR2 antag: blocks bursicon-induced cAMP signaling via Drosophila LGR2. inhibition, % at 9.99 µM. actives 0.35% (n = 380,000). HEK293 LGR2, CRE-luciferase, bursicon-stimulated, 4 h. AID 720647;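 active means drop in luminescence signal, shown as inhibition above about 50% in the replicate tests, limit read from the data, passing the limit was not always enough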;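 further: agonist challenge used bursicon conditioned medium at about half maximal strength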
# SENP8 block-2: inhibitors of human SENP8 protease; purified SENP8, Z-RLRGG-aminoluciferin cleavage, luminescence; actives 1.2% (n = 330,000); Q96LD8; inhibition, % at 10 µM; in the data active means inhibition above about 50%
# SENP8 conf: human SENP8 inhibition, confirmed; shares compounds with SENP7 block; Recombinant SENP8, Z-RLRGG-aminoluciferin luminescence, 60 min; inhibition, % at 12.5 µM; actives 40% (n = 6,200); AID 488912;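 active means mean inhibition across replicates above about 50%, limit read from the data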
# SENP6 confirm: human SENP6 inhibition, confirmed; actives 58% (n = 6,200); recombinant SENP6, Z-RLRGG-aminoluciferin luminescence; shares compounds with SENP7 block; inhibition, % at 12.5 µM
# SENP7 confirm: confirmation of human SENP7 protease inhibitors; shares compounds with SENP7 block; recombinant SENP7, Z-RLRGG-aminoluciferin luminescence, 40 min; inhibition, % at 12.5 µM; actives 69% (n = 6,200); AID 488917
# Casp3 select: selectivity test for SENP inhibitors: human caspase-3 inhibition | shares compounds with SENP7 block | purified caspase-3, Z-DEVD-aminoluciferin luminescence, 60 min | inhibition, % at 12.5 µM | actives 60% (n = 6,200) | AID 488918;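 active means mean inhibition above about 50%, limit read from the data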
# Target sequence (P42574 28-227 limits assumed): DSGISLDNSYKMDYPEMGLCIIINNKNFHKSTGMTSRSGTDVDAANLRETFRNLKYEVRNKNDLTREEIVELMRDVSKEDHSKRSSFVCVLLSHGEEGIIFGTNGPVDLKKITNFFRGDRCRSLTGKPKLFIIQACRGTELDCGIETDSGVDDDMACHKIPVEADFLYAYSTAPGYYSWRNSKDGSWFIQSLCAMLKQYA
# SENP luc ctr: interferes with luciferase luminescence in SENP counter-screen; inhibition, % at 12.5 µM; Pre-incubated SENP8/Z-RLRGG-aminoluciferin, luciferase luminescence interference; shares compounds with SENP7 block; actives 39% (n = 6,200);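 active means mean inhibition above about 50% when retested at one dose, limit read from the data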
# Numbers stand for hits; – = inactive; · = no result shown. Most compounds without a hit are left out; they make up all but 2.3% or so of the library.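 How the source made its calls, unless noted: active means mean inhibition above about 50% in the one-dose retest (limit read from the data); inactive means the rest.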
SMILES,SENP7 block,SENP6 block,HSP90 refold inh,SENP8 block-1,LGR2 antag,SENP8 block-2,SENP8 conf,SENP6 confirm,SENP7 confirm,Casp3 select,SENP luc ctr
S=C(NCc1ccccc1)Nc1cccc2ccccc12,–,–,–,–,–,–,·,·,·,·,·
Cc1[nH]nc(SCC(=O)N2CCCCCC2)c1[N+](=O)[O-],–,–,–,–,–,52,98,100,103,99,88
Cc1ccccc1-c1nc(-c2ccc(NC(=O)c3cccs3)cc2)no1,51,–,–,–,–,–,–,–,–,–,–
O=C(C1CCCC1)N1CC2(C1)[C@@H](c1ccccc1)[C@H](CO)N2C(=O)NC1CCCC1,·,·,·,·,–,·,·,·,·,·,·
O=C(Nc1ccccc1)Nc1ccccc1Br,81.0,58.8,–,–,–,73.2,–,82.1,95.5,77.7,–
CCCOc1ccc(OCCSc2ncccn2)cc1,65,78,–,–,·,–,–,54,86,53,–
CC(=O)c1cccc2c(O)c(C3=Nc4ccccc4C3=O)[nH]c12,–,54.5,–,–,·,59.1,–,59.5,–,–,–
CC(C)NC(=O)Nc1ccc2c(c1)C(=O)N([C@H](C)CO)C[C@H](C)[C@@H](CN(C)S(C)(=O)=O)OCCCC[C@H](C)O2,·,·,·,·,–,·,·,·,·,·,·
COc1cccc(C(c2c(C)[nH]n(-c3ccccc3)c2=O)c2c(C)[nH]n(-c3ccccc3)c2=O)c1O,56,57,·,54,–,–,–,–,–,–,–
CN(C)/C=C/C(=O)c1ccc(Oc2ncccn2)cc1,–,–,–,–,–,–,·,·,·,·,·
CCC(=O)Nc1ccc(C(=O)NNC(=O)c2cccs2)cc1,–,–,–,–,·,–,·,·,·,·,·
CCCCCCC#Cc1ccc2c(c1)COc1c3ccccc3nn1-2,–,–,·,–,–,–,·,·,·,·,·
COc1cc(N=Nc2ccc3ccccc3c2)ccc1O,94.8,96.6,–,–,–,93.6,94.5,95.9,101.0,73.4,94.2
CCSc1nsc(NC(=O)Nc2ccc(F)cc2F)n1,–,51.7,–,–,·,–,–,–,65.2,–,–
CCOC(=O)CCS(=O)(=O)c1ccc(-c2ccc(S(=O)(=O)CCC(=O)OCC)cc2)cc1,58,–,–,–,–,–,–,–,–,–,–
CC1(C(=O)Nc2nnc(C(C)(C)C)s2)Cc2ccccc2C(=O)O1 (stereo not drawn),101,–,–,–,·,–,–,–,–,–,–
Cc1[nH]n(-c2ccccc2)c(=O)c1C(=O)c1ccccc1,–,–,–,–,–,–,·,·,·,·,·
c1ccc(-c2csc(NC3CCCCC3)n2)cc1,–,66,–,–,–,–,83,82,95,62,67
Cc1cc(=O)[nH]c(SCc2ccccc2)n1,–,–,–,–,–,–,·,·,·,·,·
COc1ccc(NC(=O)N[C@@H]2CC[C@@H](CCn3cc(-c4ccccn4)nn3)O[C@H]2CO)cc1,·,·,·,·,–,·,·,·,·,·,·
CCOC(=O)c1cnc(-c2ccccc2)nc1N,50.6,69.2,–,–,–,–,53.2,54.1,81.2,69.9,51.9
CCOC(=O)c1cccc(NC(=O)c2cccs2)c1,–,–,–,–,·,–,·,·,·,·,·
O=C(Nc1nc(COc2ccccc2)cs1)C1CCC1,–,54,–,–,·,–,–,–,–,–,–
CCNC(=O)C[C@H]1CC[C@H]2[C@@H](COc3ccc(NC(=O)Nc4ccccc4OC)cc3C(=O)N2C)O1,·,·,·,·,–,·,·,·,·,·,·
N/C(=N\OC(=O)c1cc(Cl)ccc1Cl)c1cccnc1,–,–,–,–,–,–,·,·,·,·,·
SMILES,SENP7 block,SENP6 block,HSP90 refold inh,SENP8 block-1,LGR2 antag,SENP8 block-2,SENP8 conf,SENP6 confirm,SENP7 confirm,Casp3 select,SENP luc ctr
N#CC(Cc1ccc(OC(F)F)cc1)c1nc2ccccc2[nH]1 (stereo not drawn),64,93,–,–,–,80,92,91,100,88,91
c1csc(-c2cnc3ccccc3n2)c1,59,67,–,–,·,–,–,54,83,58,–
CCn1c(SCC(=O)Nc2nccs2)nnc1-c1ccccc1,–,–,–,–,·,–,·,·,·,·,·
Cc1cccc(-c2noc(-c3cc4ccccc4oc3=O)n2)c1,82,–,–,–,–,–,–,–,–,–,–
CCCc1cc(C(=O)Nc2cc(C)ccc2O)no1,–,60.8,–,–,–,66.7,–,56.2,87.4,72.4,–
O=C(O)COc1ccccc1/C=N/NC(=O)CSc1nnc(SCc2ccc(Cl)cc2)s1,–,66,–,–,–,–,–,–,67,–,–
COc1ccc(S(=O)(=O)N(C)C[C@@H]2OCCCC[C@@H](C)Oc3ccc(NC(=O)CCCN(C)C)cc3C(=O)N([C@H](C)CO)C[C@H]2C)cc1,·,·,·,·,–,·,·,·,·,·,·
Nc1ccc(-c2nc3cc([N+](=O)[O-])ccc3o2)cc1,56,63,–,–,–,–,–,–,85,54,–
Cc1nnc(NC(=O)CSc2nc3ccccc3o2)s1,–,–,–,–,–,–,·,·,·,·,·
Nc1cc(OCc2ccccc2)ccc1OCc1ccccc1,·,·,·,–,–,·,·,·,·,·,·
O=C(NCC[C@@H]1CC[C@@H](NS(=O)(=O)Cc2ccccc2)[C@@H](CO)O1)C1CCOCC1,·,·,·,·,–,·,·,·,·,·,·
O=C1CC(O)(C(F)(F)F)Oc2c1ccc1ccccc21 (stereo not drawn),54,82,–,–,–,77,86,84,96,81,86
CC1=NN(C(N)=S)C(=O)C1N=Nc1ccc(F)cc1 (stereo not drawn),80.3,88.4,–,–,–,78.9,–,–,–,53.9,–
O=[N+]([O-])c1cc(NCCO)c(N2CCCCCC2)c2nonc12,–,56,–,–,–,–,–,–,–,–,–
COc1ccc(-c2coc3cc(OC)ccc3c2=O)cc1,·,·,·,–,·,·,·,·,·,·,·
C[C@@H]1CCCCO[C@H](CN(C)C(=O)CCC(F)(F)F)[C@H](C)CN([C@@H](C)CO)C(=O)c2cc(NC(=O)CCCN(C)C)ccc2O1,·,·,·,·,–,·,·,·,·,·,·
O=C(C[C@@H]1C[C@@H]2c3cc(NC(=O)Nc4ccc(F)cc4)ccc3O[C@@H]2[C@@H](CO)O1)NC1CCCCC1,·,·,·,·,–,·,·,·,·,·,·
